# According to PubChem BioAssay AID1347075 (National Center for Advancing Translational Sciences (NCATS), 2019):
# Out of some 400,000 compounds screened, about 5,500 (1.4%) were called active. About 9% were inconclusive and are not listed. This is one part of a sample in which actives are shown more often than they occur. The call rests on the fitted dose curve; in most records, active means well fitted cell-killing curve with a large enough effect; inconclusive means small, poorly fitted or top-dose-only effect, or effect the other way; inactive means flat fitted curve, though single readings scatter.
# Test: qHTS assay for MDR1-selective chemotherapeutics: Primary screen using the parental adenocarcinoma cell KB-3-1; further: nearly all actives have a fitted effect of over 60% in size
# Details: KB-3-1 viability, CellTiter-Glo ATP luminescence, 72 h; series mostly up to 46.1 µM; activity change, negative = cytotoxic: at the top concentration
# Description: A prime difficulty in effectively treating cancer is the development of cellular resistance to multiple structurally unrelated anticancer drugs, a phenomenon known as multidrug resistance (MDR). […] Numerous strategies to overcome P-gp-mediated MDR have been explored, including the design of drugs that evade recognition and efflux, and development of inhibitors to block efflux and restore drug accumulation. […] An alternative approach is to exploit resistance by identifying drugs that target MDR cells over the non-resistant parental cells from which they were selected. […] The development of MDR1-selective agents represents a new strategy for resolving multidrug resistance, as it remains a long-standing clinical challenge for cancer chemotherapy.
# Our goal is to identify compounds that selectively kill P-gp-expressing MDR cells. We will identify MDR1-selective compounds by comparing toxicity of compounds in the screening library against parental, drug-naive (KB-3-1) adenocarcinoma cells as well as their drug-selected MDR sub-line (KB-V1). The differential toxicity of compounds against these two cell lines will be used to identify MDR1-selective compounds, whose cytotoxicity is potentiated, rather than diminished, by P-gp expression. This assay will be utilized to conduct a quantitative high-throughput screen (qHTS) in collaboration with the NIH Chemical Genomics Center to identify selective agents, and probe hits arising from the screen will be validated using secondary assays and characterized through a well-established follow-up research program. This screen was run against the entire NCGC library collection of about 400,000 compounds.
# NIH Molecular Libraries Probe Production Network [MLPCN]
# NIH Chemical Genomics Center [NCGC]
# PI: Michael Gottesman PhD, National Cancer Institute, NIH
# Briefly, 5 microL of media containing either KB-3-1 cells (columns 1-2, 4-48) are dispensed into Greiner white, treated solid-bottom 1536-well assay plates (media-only control is added to column 3). Compounds are then transferred via Kalypsys pin tool equipped with 1536-pin array (10 nL slotted pins, V&P Scientific, San Diego, CA). Following addition of compound, the plates are incubated at 37 degrees C for 72 hours. CellTiter-Glo (2.5 µL/well) is then added, and the plates are read in a ViewLux reader (Perkin-Elmer, clear luminescence filter, 1 second exposure, 1x binning) following a 10 minute incubation. All cells are dispensed in DMEM phenol-red free media containing 10% FBS.
# Library plates were screened starting from the lowest and proceeding to the highest concentration. Vehicle-only plates, with DMSO being pin-transferred to columns 5-48, will be inserted uniformly at the beginning and the end of each library in order to monitor and record any shifts in the background, which can be affected by reagent dispensers or loss in enzyme activity over time. Screening data will be corrected, normalized, and concentration-effect relationships will be derived by using publicly-available NCGC, NCATS curve fitting algorithms (http://ncgc.nih.gov/pub/openhts).
# On the % scale 0 is the no-effect control and ±100 the full control effect; potency means the concentration at half of the fitted maximal effect.
SMILES,Potency,"activity change, negative = cytotoxic"
Cc1ccc(OC(=O)N(C)C[C@@H]2OCc3cnnn3CCCC(=O)N([C@H](C)CO)C[C@@H]2C)cc1,,8.17% (inactive)
O=c1[nH]c2ccccc2n1C1CCN(C(c2ccnc3ccccc23)c2nnnn2Cc2ccccc2)CC1 (stereo not given),,-2.56% (inactive)
O=C(NC1CCCCC1)N1Cc2cc(N3CCCCC3)ccc2-n2nncc2C1,,0.03% (inactive)
CCCCn1c(O)c(C(CC)=NCc2ccco2)c(=O)[nH]c1=O,,-0.31% (inactive)
CCC(C)(O)C(=O)OC1C(=O)OC2CC3C(C)=CC(=O)C(O)C3(C)C3C4(O)OCC23C1C(C)C4O (stereo not given),0.291 µM (active),
O=P(OC1=CCCCC1)(c1ccccc1)c1ccccc1,,0% (inactive)
CCOC(=O)CNC(=O)N1Cc2cc(N3CCCCC3)ccc2-n2nncc2C1,,-0.0736% (inactive)
COC1C(O)C(C)OC(OC2CCC3(C=O)C(CCC4C3CCC3(C)C(C5=CC(=O)OC5)CCC43O)C2)C1O (stereo not given),0.0058 µM (active),
CCC(=NCCCO)c1c(O)n(-c2ccc(OC)cc2)c(=O)[nH]c1=O,,0% (inactive)
C[C@]12CCC3C(CC[C@H]4C[C@@H](O)CC[C@]34C)C1C[C@@H](O)[C@H]2O (stereo not given in full),,-0.788% (inactive)
CCOC(=O)c1c(N)n(Cc2ccccc2)c2nc3ccccc3nc12,,-11.6% (inactive)
O=C1C2CCN(CC2)C1(CO)CO,,3.63% (inactive)
c1cc2c(c(NC3=NCCCS3)c1)CCCC2,,-15.7% (inactive)
O=C(O)c1cc[c]([Sb](=[O])([OH])[OH])cc1[N+](=O)[O-],,29% (inactive)
O=C(O)/C=C/c1ccc2c(c1)OCO2,,-11.5% (inactive)
CCOC(=O)[C@]12Cc3ccccc3[C@H]1N(C1CCCCC1)C(=O)c1cc(OC)ccc12,4.61 µM (active),
CC(C)CN1Cc2cc(N3CCCCC3)ccc2-n2nncc2C1,,0.0564% (inactive)
CCOC(=O)[C@]12Cc3cc(OC)ccc3[C@H]1N(C(C)C)C(=O)c1ccccc12,6.51 µM (active),
S=C(NCCc1ccccc1)N1Cc2cc(N3CCOCC3)ccc2-n2nncc2C1,,0.0564% (inactive)
c1ccc(N2Cc3ccccc3-n3nncc3C2)nc1,,-7.89% (inactive)

SMILES,Potency,"activity change, negative = cytotoxic"
COc1ccc(NC(=O)N2Cc3ccccc3-n3nncc3C2)cc1,,6.29% (inactive)
C[C@H]1CN([C@@H](C)CO)C(=O)CCCn2nncc2CO[C@H]1CN(C)C(=O)Oc1cccc2ccccc12,,0% (inactive)
ClCCN(CCCl)c1ccc(C=Nc2ccc(/C=C/c3ccnc4ccccc34)cc2)cc1,,-0.0871% (inactive)
CC(=O)NCC1=C(c2ccc3ccccc3c2)C[C@@H]2CC[C@H]1N2Cc1ccco1,,1.55% (inactive)
CCn1cc(CN2CCCC(C(=O)c3cccc(C(F)(F)F)c3)C2)cn1 (stereo not given),,0.0302% (inactive)
Cn1cc(/C=C/c2nc3ccccc3c(=O)n2-c2ccccc2)c2ccccc21,,-7.08% (inactive)
CCCCCCN=C(CC)c1c(O)n(CCCC)c(=O)[nH]c1=O,18.4 µM (active),
COc1cccc(C(c2nnnn2-c2ccc3c(c2)OCCO3)N2CCC3(CC2)C(=O)NCN3c2ccccc2)c1OC (stereo not given),,-1.93% (inactive)
Cc1ccc(NC(=O)N(Cc2ccc3c(c2)OCO3)C2CCN(Cc3ccccc3)CC2)cc1F,,-5.54% (inactive)
C[C@]12CC[C@H](O)C[C@H]1CC[C@@H]1C2CC[C@]2(C)[C@@H](C3=CC(=O)OC3)[C@@H](O)C[C@]12O (stereo not given in full),2.31 µM (active),
O=C(NCC1=C(c2ccc3ccccc3c2)C[C@@H]2CC[C@H]1N2Cc1ccco1)c1cccs1,,-17% (inactive)
C[C@]12CCC3C(CC[C@H]4C[C@@H](O)CC[C@]34C)C1CC[C@@H]2O (stereo not given in full),,22.6% (inactive)
COc1cc(C(=O)N2Cc3ccc(Br)cc3-n3nncc3C2)cc(OC)c1OC,,0.0564% (inactive)
O=C1NCN(c2ccccc2)C12CCN(C(c1cccs1)c1nnnn1C1CCCCC1)CC2 (stereo not given),,0.0564% (inactive)
CCCCCCCCCCCCn1ccc(=N)cc1,1.3 µM (active),
COc1cc(Cn2c(N)c(C(=O)NCc3ccco3)c3nc4ccccc4nc32)cc(OC)c1OC,23.1 µM (active),
COC(=O)CN(CCCl)P1(=O)OCCCN1CCCl (stereo not given),,23.9% (inactive)
Cc1nnc(NC(=O)c2cccn(Cc3cccc(F)c3)c2=O)s1,,0.206% (inactive)
COC(=O)C1=C(c2ccccc2)C[C@@H]2CC[C@H]1N2C(=O)NCc1ccco1,,-2.82% (inactive)
O=c1c2ccccc2[nH]c(=S)n1-c1cccc(Cl)c1,,-23.5% (inactive)
